About 79,000 compounds went through this panel and 15% of them were active in at least one assay; those are over-represented in the sample as a whole. Active and inactive are the calls of the source. Rule as the data show it: active = growth inhibition above about 70%; inactive = the rest.
Columns and labels:
[1] = NCI Yeast Anticancer Drug Screen. Data for the rad50 strain (AID 155);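 also: 0% = growth of vehicle-only cultures of the same strain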; settings: S. cerevisiae rad50 strain growth inhibition, hits give high values
How it was run: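 Inhibition values express reduced yeast growth in compound-treated cultures relative to vehicle-treated controls.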

[2] = NCI Yeast Anticancer Drug Screen. Data for the mec2-1 strain (AID 157); settings: S. cerevisiae mec2-1 strain, hits give high values
How it was run: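 Each compound was tested on mec2-1 yeast, a strain altered in DNA damage repair or cell cycle control. Growth inhibition is reported relative to vehicle.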

[3] = NCI Yeast Anticancer Drug Screen. Data for the sgs1 mgt1 strain (AID 161);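 also: 0% = growth of cultures given vehicle only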; settings: S. cerevisiae sgs1 mgt1 strain, hits give high values
How it was run: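 Test agents were incubated with a DNA-repair-mutant yeast strain. Growth was then read and compared against vehicle-treated controls.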

[4] = NCI Yeast Anticancer Drug Screen. Data for the cln2 rad14 strain (AID 165);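 also: 0% = growth equal to vehicle treated cultures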; settings: S. cerevisiae cln2 rad14 strain, hits give high values
How it was run: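 Test compounds were added to cln2 rad14 yeast cultures; inhibition of growth was then determined by comparison with vehicle treatment.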

[5] = NCI Yeast Anticancer Drug Screen. Data for the bub3 strain (AID 167); settings: S. cerevisiae bub3 mutant strain, hits give high values
How it was run: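 Steps: expose the mutant yeast strain to compound; grow alongside vehicle-treated cultures; measure growth; express inhibition against the vehicle cultures.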

[6] = NCI Yeast Anticancer Drug Screen. Data for the mlh1 rad18 strain (AID 175); settings: S. cerevisiae mlh1 rad18 strain growth inhibition, hits give high values
How it was run: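 Inhibition values reflect reduced growth of mutant yeast versus vehicle-treated controls following compound exposure; the mutations affect DNA damage repair.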

[7] = at 5.0 µM (retest, dose inferred, filed as 0.5)
[8] = at 50.0 µM (retest, dose inferred, filed as 5.0)

Measured: growth inhibition

Cc1ccc(C2(c3ccc(F)cc3)OC(=O)c3ccccc32)c(O)c1 (stereo not given)
active: [1]; [8] 99% | [1]; at 50.0 µM 86.2% | [2]; [8] 99% | [2]; at 50.0 µM 88.7% | [3]; [8] 99% | [3]; at 50.0 µM 97% | [4]; [8] 99% | [4]; at 50.0 µM 93.8% | [5]; [8] 99% | [5]; at 50.0 µM 98.8% | [6]; [8] 99% | [6]; at 50.0 µM 96.3%
inactive: [1]; [7] 11% | [2]; [7] 13% | [3]; [7] -14% | [4]; [7] 3% | [5]; [7] 11% | [6]; [7] 27%

Oc1c(Cl)cc(C(c2cc(Cl)c(O)c(Cl)c2)C(c2cc(Cl)c(O)c(Cl)c2)c2cc(Cl)c(O)c(Cl)c2)cc1Cl
inactive: [3]; at 50.0 µM 42.8%
active: [1]; [7] 99% | [1]; [8] 98% | [1]; at 50.0 µM 92.5% | [2]; [7] 99% | [2]; [8] 98% | [2]; at 50.0 µM 95.8% | [3]; [7] 99% | [3]; [8] 98% | [4]; [7] 98% | [4]; [8] 98% | [4]; at 50.0 µM 92% | [5]; [7] 99% | [5]; [8] 98% | [5]; at 50.0 µM 93.9% | [6]; [7] 99% | [6]; [8] 98% | [6]; at 50.0 µM 96.8%

COc1cccc2c1C(=O)c1c(O)c3c(c(O)c1C2=O)C[C@@](O)(/C(C)=N\NC(N)=O)C[C@@H]3OC1CC(N)C(O)C(C)O1 (stereo not given in full)
active: [1]; [8] 83% | [1]; at 50.0 µM 88.8%
inactive: [1]; [7] 30% | [2]; [7] 52% | [2]; [8] 34% | [2]; at 50.0 µM 43.8% | [3]; [7] 6% | [3]; [8] 30% | [3]; at 50.0 µM 36.9% | [4]; [7] 7% | [4]; [8] 30% | [4]; at 50.0 µM 1.5% | [5]; [7] 6% | [5]; [8] 45% | [5]; at 50.0 µM 35.6% | [6]; [7] 8% | [6]; [8] 7% | [6]; at 50.0 µM 57%

COC(=O)/C=C(\C)Nc1ccc(Cc2ccc(Br)cc2)cc1
inactive: [1]; [7] -4% | [2]; [7] -13% | [3]; [7] -8% | [4]; [7] 0% | [5]; [7] -5% | [6]; [7] -4%
active: [1]; [8] 98% | [1]; at 50.0 µM 97.5% | [2]; [8] 99% | [2]; at 50.0 µM 96.8% | [3]; [8] 99% | [3]; at 50.0 µM 97.8% | [4]; [8] 99% | [4]; at 50.0 µM 92.9% | [5]; [8] 98% | [5]; at 50.0 µM 94% | [6]; [8] 99% | [6]; at 50.0 µM 98%

O=C1/C(=C\c2ccc(Cl)cc2)SC2SC=C(c3ccc([N+](=O)[O-])cc3)N12 (stereo not given)
active: [1]; [8] 86% | [1]; at 50.0 µM 98.3% | [2]; [8] 94% | [2]; at 50.0 µM 98.9% | [3]; [8] 92% | [3]; at 50.0 µM 99.2% | [4]; [8] 86% | [4]; at 50.0 µM 98% | [5]; [8] 86% | [5]; at 50.0 µM 86.8% | [6]; [8] 92% | [6]; at 50.0 µM 98.6%
inactive: [1]; [7] 0% | [2]; [7] 2% | [3]; [7] -4% | [4]; [7] -20% | [5]; [7] -7% | [6]; [7] 5%

Source: PubChem BioAssay (NCI)
